Source: PubChem BioAssay (NCI)
This is part of a sample that, as a whole, favours compounds with a hit. Of some 83,000 tested, about 20% had one in any assay.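 For each line, cells grew in 96-well plates with the test compound present at a single concentration for 48 hours.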 A number with no mark means an inactive call. The source made the active and inactive calls.

What follows are molecules tested on RPMI-8226 leukemia (assay: NCI-60 one-dose screen, 48 h (100 = growth as untreated, 0 = no growth, -100 = all killed)). Settings: 10 µM unless noted.
Protocol: Growth inhibition of the RPMI-8226 human tumor cell line is measured as a screen for anti-cancer activity. Cells are grown in 96 well plates and exposed to the test compound for 48 hours. Compounds are tested at a single concentration, which is 10^-5 M for most compounds. The reported endpoint is percent growth (GI% or GIPRCNT), where numbers from 0 - 100% represent growth inhibition, and numbers from -100% - 0 represent cell death. For example, a value of 40 represents 60% growth inhibition. A value of 0 means no net growth occurred over the course of the experiment. A value of -40 indicates 40% of cells at the beginning of the experiment died by the end of the experiment. A value of -100 means all cells are dead at the end of the experiment.
NCI-60 Human Tumor Cell Lines Screen was performed using the standard one-dose NCI protocol, which is described in more detail at https://dtp.cancer.gov/discovery_development/nci-60/default.htm.
Compounds with GIPRCNT values below 10 were considered active. Activity score was based on GIPRCNT using the following formula: […]
Score is 0 for GIPRCNT values of 100 or above, 50 for GIPRCNT values of 0, and 100 for GIPRCNT values of -100.

In order of rising growth:
1. CN1CCN(c2nc(-c3csc(-c4ccccc4)n3)cc3ccccc23)CC1  14.1%
2. Cc1ccc2sc3c(c2c1)OC(N)=C(C#N)C3c1cccc(F)c1 (stereo not given)  14.4%
3. CC1(C)CC[C@]2(C(=O)N3CCOCC3)CC[C@]3(C)C(=CC[C@@H]4[C@@]5(C)C/C(=C/c6ccccn6)C(=O)C(C)(C)[C@@H]5CC[C@]43C)[C@@H]2C1  15.9%
4. O=C(NNc1nc2cc(F)ccc2n2cccc12)c1ccncn1  16.8%
5. Cc1cccc(/C=C/C(=O)Nc2ncc(Cc3cccc(C)c3)s2)c1  19.1%
6. CCn1c2ccccc2c2cc(-n3nncc3-c3ccccc3)ccc21  19.8%
7. CCNC(=O)N1CCc2cc(OC)c(OCCc3ccc(OC)cc3)cc2C1c1ccc([N+](=O)[O-])cc1C (stereo not given)  20.7%
8. C[C@@H](Nc1ncnc2ccc(-c3cnc(Cl)c(NS(C)(=O)=O)c3)cc12)c1ccccc1  23.9%
9. NS(=O)(=O)c1ccc(Nc2nc(SCc3ccccc3)nc3ccccc23)cc1  32.8%
10. O=C(CCn1cc[n+](CC(=O)c2ccc(-c3ccccc3)cc2)c1)Nc1cccc2cccnc12  34%
11. COc1ccc(/C(N)=N/C(N)=N/c2nc3ccccc3s2)cc1  43.6%
12. O=S(=O)(NCCNc1nccc(-n2cnc3ccccc32)n1)c1ccc(C(F)(F)F)cc1  44.9%
13. COc1ccc(NC2=C(Cl)C(=O)c3nc(C)ccc3C2=O)cc1OC  47.3%
14. CN(C)C(=O)c1cc(-c2ccc3ncnc(NCc4ccccc4)c3c2)cnc1N  50.5%
15. COc1ccc2c(c1)c(CC(=O)[Se]CCC#N)c(C)n2C(=O)c1ccc(Cl)cc1  50.9%
16. COc1ccc(OC)c(-c2nc(SCC(=O)c3ccc(Br)cc3)nc(Nc3ccc(S(N)(=O)=O)cc3)c2C#N)c1  51.2%
17. Cc1ccc(-c2cc3nc(C(Cl)Cl)nc(-c4cccs4)n3n2)cc1  51.9%
18. N/C(=N\C(N)=N\c1nc2ccccc2s1)c1ccc2ccccc2c1  76.7%
19. C=C(C)[C@@H]1CC[C@]2(C(=O)NCCCCCN(CCC#N)CCC#N)CC[C@]3(C)[C@H](CC[C@@H]4[C@@]5(C)CCC(=O)C(C)(C)[C@@H]5CC[C@]43C)[C@@H]12  79.7%
20. C=C1CC[C@@H]2[C@](C)(CO)[C@H](O)CC[C@@]2(C)[C@@H]1C/C(O)=C1\CCOC1=O  83.8%
21. Cc1ccc2c(c1)C(=O)/C(=C/c1cccc(F)c1)S2  84.6%
22. CC(C)(O)c1cncc(-c2ccc3ncnc(NCc4ccccc4)c3c2)c1  84.6%
23. COc1ccc([C@H]2c3[nH]c4ccccc4c3C[C@H]3C(=O)N(C4CCN(Cc5c(Cl)cccc5Cl)CC4)CC(=O)N23)c(OC)c1  89.9%
24. CC(C)C[C@@H]1N[C@@]2(C(=O)Nc3ccccc32)[C@@H](c2ccc(F)cc2)[C@@H]1C(=O)c1ccc(O)cc1  91.2%
25. NS(=O)(=O)c1ccc(Nc2cc(-c3ccccc3)nc(SCC(=O)c3ccccc3)n2)cc1  93.7%
26. CC(=O)N1N=C(c2cccc(-n3cccc3)c2)CC1c1cccc(F)c1 (stereo not given)  93.7%
27. COc1ccccc1NCc1cccn1Cc1ccc(F)cc1  95.2%
28. O=C(c1ccc(O)cc1)[C@@H]1CN[C@@]2(C(=O)Nc3ccccc32)[C@H]1c1ccc(F)cc1  95.4%
29. COc1ccc2c(c1)c(CC(=O)[Se]CC(=O)O)c(C)n2C(=O)c1ccc(Cl)cc1  98.4%
30. COc1ccc(NC(=O)CSc2nnc(-c3ccc4nc(-c5ccc(OC)c(OC)c5)[nH]c4c3)o2)cc1OC  98.6%
31. Cc1occc1-c1nc2s/c(=C/c3ccc(-c4cc(C(F)(F)F)ccc4Cl)o3)c(=O)n2n1  99.5%
32. O=C1/C(=C/C=C/c2ccco2)SC(=S)N1C1CCCCC1  100%
33. C#CCC#CCN1CCC[C@H]1C(=O)NCC(=O)OC  113%

For `CC1(C)[C@@H](O)CC[C@]2(C)[C@H]3CC[C@@H]4[C@H]5[C@H](C(=O)/C=C\c6ccccn6)CC[C@]5(O)CC[C@@]4(C)[C@]3(C)CC[C@@H]12`, the growth was -19.2% (active).
With `CCNC(=O)Oc1ccc(/C(=C(/C)c2ccccc2)c2ccc(OCCN3CCCCCC3)cc2)cc1` the growth was -32.8% (active).
`CN1CCN(Cc2ccc(NC(=O)c3cncc(C#Cc4cnc5ccc(NCCCO)nn45)c3)cc2C(F)(F)F)CC1` was tested, and the growth was -36.9% (active).
With `CCCn1cnc2c(c1=N)C(c1ccc(F)cc1)c1sc3c(C)cccc3c1O2` (stereo not given) the growth was -13.5% (active).
`CC(=O)Nc1cccc(Nc2nc(N[C@@H](C)c3ccccc3)c3ccccc3n2)c1` was tested, and the growth was -30.9% (active).
With `N#Cc1c(NC(=O)c2cccc(C(F)(F)F)c2F)sc2c1CCC(=O)C2` the growth was -24.6% (active).
With `CCCCCc1ccc(S(=O)(=O)Nc2cc(-c3csc(NC(=O)CN4CCN(C)CC4)n3)ccc2OC)cc1` the growth was -27% (active).
